# High-throughput results as filed in PubChem.
# The list is not random: actives were taken first. Their share in the collection is about 3.5%.
# Rv3671c protease – inhibitors of M. tuberculosis serine protease Rv3671c. P9WHR9. inhibition, % at 5.96 µM. 320,000 tested, 0.048% active; in the data active = inhibition above about 38%;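 note: extracellular domain of Rv3671c used as enzyme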
# GDH-TPI counter-1 – inhibits GDH-TPI coupling enzymes, artifact for Mtb FBA screen; GDH-TPI coupled enzyme counterscreen, NADH absorbance; inhibition, % at 4.8 µM; 360,000 tested, 1.2% active; in the data active = inhibition above about 30%
# UGM FP inh – Mtb UDP-galactopyranose mutase inhibition. P9WIQ1. purified UGM, fluorescence polarization probe displacement. 320,000 tested, 0.06% active. inhibition, % at 10 µM; in the data active = inhibition above about 10%, passing the limit was not always enough
# Target sequence (P9WIQ1 whole entry, looked up): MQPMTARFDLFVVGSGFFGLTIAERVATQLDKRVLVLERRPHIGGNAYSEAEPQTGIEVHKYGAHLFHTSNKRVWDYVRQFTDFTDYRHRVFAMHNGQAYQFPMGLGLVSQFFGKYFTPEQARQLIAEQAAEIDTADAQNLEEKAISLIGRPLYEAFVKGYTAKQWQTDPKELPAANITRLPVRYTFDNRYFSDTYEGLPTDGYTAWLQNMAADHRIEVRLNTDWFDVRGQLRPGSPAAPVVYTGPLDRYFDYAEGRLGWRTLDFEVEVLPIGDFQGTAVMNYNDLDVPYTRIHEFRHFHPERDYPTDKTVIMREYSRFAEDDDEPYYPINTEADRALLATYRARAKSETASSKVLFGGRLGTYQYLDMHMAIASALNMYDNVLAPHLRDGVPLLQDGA
# Mtb bLac sens – beta-lactam sensitization of Mtb H37Rv; M. tuberculosis H37Rv growth with meropenem, percent inhibition; inhibition, % at 25 µM; 330,000 tested, 0.27% active; AID 434955;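 note: growth measured after seven days incubation then overnight dye step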
# FBA Mtb inh – inhibitors of M. tuberculosis fructose-bisphosphate aldolase; P9WQA3; purified M. tuberculosis FBA, fluorescence read-out; 360,000 tested, 2.3% active; inhibition, % at 1 µM; in the data active = inhibition above about 27%
# Mtb FBA inh conf – Mtb FBA inhibition, confirmed; inhibition, % at 1 µM; 5,600 tested, 78% active; purified M. tuberculosis FBA, fluorescence read-out; shares compounds with FBA Mtb inh; in the data active = inhibition above about 27%
# GDH-TPI counter-2 – GDH-TPI inhibition counter-screen for FBA inhibitors. AID 652141. 5,600 tested, 81% active. inhibition, % at 1 µM. shares compounds with FBA Mtb inh. GDH-TPI coupled enzyme counterscreen, fluorescence; in the data active = inhibition above about 10%
# GDH-TPI dose – counter-screen for M. tuberculosis FBA inhibitors: GDH-TPI dose response; GDH-TPI coupled enzyme assay, fluorescence, artifact counterscreen; IC50, µM; 170 tested, 79% active; AID 652145; shares compounds with FBA Mtb inh
# A number is an active result; – = inactive; · = not tested or not shown; + = active, no number. Unless noted, the rule behind the calls is not given here.
SMILES,Rv3671c protease,GDH-TPI counter-1,UGM FP inh,Mtb bLac sens,FBA Mtb inh,Mtb FBA inh conf,GDH-TPI counter-2,others
O=C(O)c1[nH]c2ccccc2c1NS(=O)(=O)Cc1ccccc1,–,–,–,–,61,+,174,
O=C(NCCC1=CCCCC1)C1CCN(C(=O)Cc2ccccc2)CC1,–,–,–,–,–,·,·,
CC(=O)/C(=N/Nc1ccccc1[N+](=O)[O-])N1CCCc2ccccc21,–,–,–,–,–,·,·,
CCOCCCNC(=O)c1cc2c(-c3ccc(Cl)cc3)nn(C)c2s1,–,–,–,–,63,71,55,
CCOc1c2ccc(C(=O)NCc3ccc4c(c3)OCO4)cc2nn1CCOC,–,–,–,–,49.4,–,–,
NC(=O)COC(=O)c1cc(Cl)cc(Cl)c1N,–,–,–,–,88.9,+,+,
COc1ccc(/C=N/n2c(=O)[nH]c3c([nH]c4ccc(C)cc43)c2=O)cc1CN1CCOCC1,·,–,·,·,93,127,101,
COC(=O)c1nnn(-c2nc(N(C)C)nc(N(C)C)n2)c1C,–,–,–,–,–,·,·,
CCOC(=O)c1[nH]c2ccc(OCC)cc2c1NC(=O)CN1CCCC(C)C1 (configuration not stated),–,–,–,–,38,49,47,
CNCC(=O)N1CCN(c2ncc(C(F)(F)F)cc2Cl)CC1,–,–,–,–,–,·,·,
O=C1CCCCC1Oc1ccc2ccc(=O)oc2c1 (configuration not stated),–,–,–,–,58,+,174,
COc1cc2c(cc1OC)CN(Cc1ccc(F)cc1)CC2,–,–,–,–,43,64,45,
CC1=CC(C/C(C)=C/COc2ccc3ccc(=O)oc3c2)OC1=O (configuration not stated),–,–,–,–,48,54,44,
CNC(=S)N(CCCO)Cc1cc2cc3c(cc2[nH]c1=O)OCO3,–,–,–,–,30.5,85.2,65.2,
CCc1cc(=O)oc2cc(C)cc(O)c12,–,–,–,–,–,·,·,
CCOC(=O)N1CCC(NC(=O)c2ccc3c(c2)N(Cc2ccc(C)cc2)CCS3)CC1,–,–,–,–,–,·,·,
COc1ccc2oc(C(=O)OCC(=O)N3CCN(C(C)=O)CC3)c(C)c2c1,–,–,–,–,43,59,42,
CC1(C)CC(=O)C(C=Nc2ccncc2)=C(O)C1,–,–,–,–,–,·,·,
CSC[C@H](NC(=O)Cc1c(C)c2cc3c(C)c(C)oc3cc2oc1=O)C(=O)N[C@@H](Cc1ccccc1)C(=O)O,–,–,–,–,–,·,·,
CCCn1c(NC(=O)c2ccccc2)nc2ccccc21,–,–,–,–,–,·,·,
CC(c1ccco1)N(C(=O)c1cc(Cl)cc(Cl)c1)c1ccccn1 (configuration not stated),–,–,–,–,–,·,·,
CC(C)OCCCNC(=O)c1cc(-c2cccs2)nc2ccccc12,–,–,–,–,93,88,83,
CC(C)C(C(=O)NC(C)(C)C)N1C(=O)c2ccccc2C1=O (configuration not stated),–,–,–,–,–,·,·,
COc1c(Cl)cccc1-c1cn2ccccc2n1,–,–,–,–,68.1,–,–,
Cc1nn(C)cc1-c1cc(C(=O)O)c2ccccc2n1,–,–,–,–,81.7,–,–,GDH-TPI dose=3.33
SMILES,Rv3671c protease,GDH-TPI counter-1,UGM FP inh,Mtb bLac sens,FBA Mtb inh,Mtb FBA inh conf,GDH-TPI counter-2,others
COc1ccc2oc(C(=O)OCC(=O)/C(C#N)=C(\C)N)c(C)c2c1,–,–,–,–,–,·,·,
COC(=O)C1(C)NC(c2ccc(O)cc2)C2C(=O)N(c3ccc(F)cc3)C(=O)C21 (configuration not stated),–,–,–,–,–,·,·,
COc1ccc(OC)c2c1CC(C)(C)NC2=O,–,–,–,–,74,33,32,
Nc1nc2c(c3c1c(=O)oc1ccccc13)CCCCC2,–,–,–,–,38,–,–,
COc1ccc2nc(/C=N/NC(=O)CCCCCNC(=O)OC(C)(C)C)ccc2c1,–,33.3,–,–,62.9,94.5,86.0,
CCCCc1ccc(S(=O)(=O)NC(=O)C2(C)CCN2C(=O)c2cccc(F)c2)cc1 (configuration not stated),·,–,·,·,–,·,·,
NC(=O)C1CCN(C(=O)C(=O)c2cn(CC(=O)N3CCCCCC3)c3ccccc23)CC1,–,–,–,–,–,·,·,
COc1ccc(CCNC(=O)c2ccc(CS(=O)Cc3ccc(C)cc3)o2)cc1OC (configuration not stated),–,–,–,–,–,·,·,
Cc1cc(=O)oc2cc(OCC(=O)NC3CCCCC3)c(Cl)cc12,–,–,–,–,–,·,·,
CC(C)CN(C(=O)C(C)N1C(=O)c2ccccc2C1=O)c1c(N)n(Cc2ccccc2)c(=O)[nH]c1=O (configuration not stated),–,–,–,–,–,·,·,
CCOc1cc(C2C3=C(CCCC3=O)N(CC(=O)O)C3=C2C(=O)CCC3)ccc1OC,–,–,–,–,–,·,·,
O=C(O)CC/C(=C\c1ccc(N2CCCC2)c([N+](=O)[O-])c1)c1nc2ccccc2s1,–,–,–,–,–,·,·,
O=S(=O)(NC1C2CC3CC(C2)CC1C3)c1ccc(F)cc1 (configuration not stated),·,–,·,·,–,·,·,
CCN(Cc1ccccc1)C(c1cc2ccc(C)cc2[nH]c1=O)c1nnnn1CCOC (configuration not stated),–,–,–,–,–,·,·,
COc1ccc2cc(C(=O)C3CCCN(C(=O)/C=C/c4ccccn4)C3)ccc2c1 (configuration not stated),–,–,–,–,57,55,48,
COC(=O)c1c(-c2ccc(N(C)C)cc2)sc2ccc(OC)cc12,–,–,–,–,89,+,158,
CC(=O)Nc1ccccc1NS(=O)(=O)c1cccc([N+](=O)[O-])c1,–,–,–,–,99.1,+,175.2,
COc1ccccc1Oc1c(C)oc2cc(OC(=O)c3ccco3)ccc2c1=O,–,–,–,–,55,119,111,
CCCc1cc(C(=O)NC2CCCN(Cc3ccccc3F)C2)no1 (configuration not stated),–,–,–,–,–,·,·,
CC(O)CNCCNCc1cccs1 (configuration not stated),–,–,–,–,–,·,·,
CC1(C)CC(n2c(NCCO)nc3c(c2=O)C2(CCCC2)Cc2ccccc2-3)CCO1 (configuration not stated),–,–,–,–,38.0,+,193.2,
O=C(CN1CCCC1)Nc1ccc(F)cc1,–,–,–,–,–,·,·,
COc1cc(/C=N/N2C(=O)c3ccccc3C2=O)ccc1O,–,–,–,–,–,·,·,
CC(C)C(=O)Nc1cccc(-c2nc3ncccc3o2)c1,–,–,–,–,35,158,125,
Cc1nn(-c2ccccn2)c2nc(-c3cccs3)cc(C(=O)NCc3ccco3)c12,–,–,–,–,48,59,61,
CCS(=O)(=O)N1N=C(c2ccc(NS(C)(=O)=O)cc2)CC1c1ccccc1 (configuration not stated),–,–,–,–,109,–,–,GDH-TPI dose=0.98
